# In ChEMBL document CHEMBL4513146, “CO-ADD screening of Karazin Kharkiv National University (Ukraine) compounds”:
# Entries with a potency or affinity are not part of this list.
# Columns and labels:
# Staphylococcus aureus = details: Concentration 32 ug.mL-1;; ASSAY_TEST Inhibition of Bacterial Growth; detection method Absorption (OD600); MEDIA CAMHB; plate type 384well; NBS; CORNING #3640; time 18 hr
# Escherichia coli = details: Concentration 32 ug.mL-1;; ASSAY_TEST Inhibition of Bacterial Growth; detection method Absorption (OD600); MEDIA CAMHB; plate type 384well; NBS; CORNING #3640; time 18 hr
Structure (SMILES),Inhibition (Staphylococcus aureus),Inhibition (Escherichia coli)
COc1cccc(-n2ccn3c(SCC(=O)c4cccc(Cl)c4)nnc3c2=O)c1,-1.54%,0.66%
COc1cccc(Oc2nccn3c(=O)n(CC(=O)Nc4cccc(Br)c4)nc23)c1,9.05%,-6.35%
Cc1cc2nn(CC(=O)NCc3ccc4c(c3)OCO4)c(=O)n2c(Nc2ccccc2C)n1,0.76%,-4.19%
Cc1cccc(C)c1NC(=O)CSc1nnc2c3cc(-c4ccccc4)nn3ccn12,-21.6%,-21.37%
COc1ccc(NC(=O)Cn2nc3ccc(-c4ccccc4)nn3c2=O)cc1OC,0.84%,-8.27%
COc1ccc(Cl)cc1NC(=O)Cn1nc2c3cc(-c4ccc(C)c(C)c4)nn3ccn2c1=O,-18.41%,-23.9%
COc1cc(NC(=O)Cn2nc3c(N4CCCC(C)C4)nccn3c2=O)cc(OC)c1 (stereo not given),-12.69%,-14.56%
COc1ccccc1Cn1c(=O)c2sccc2n2c(=O)n(Cc3cccc(C)c3)nc12,10.55%,0.66%
CCc1ccccc1NC(=O)Cn1nc2n(CCC(C)C)c(=O)c3sccc3n2c1=O,-2.34%,-9.52%
Cc1cc(C)cc(Nc2nc(C)cc3nn(CC(=O)Nc4cccc(Cl)c4)c(=O)n23)c1,6.53%,-7.17%
Cc1ccc(NC(=O)CSc2nc3ccccc3n3cnnc23)c(Br)c1,-13.31%,-9.92%
CCc1ccccc1Sc1nccn2c(=O)n(CC(=O)Nc3ccc(OC)cc3)nc12,-2.16%,-10.01%
O=C(Cn1nc2c(Oc3ccccc3)nccn2c1=O)Nc1ccc2c(c1)OCO2,2.59%,-7.1%
Cc1cccc(N(C)C(=O)Cn2nc3cc(C)nc(Nc4ccc(C)c(F)c4)n3c2=O)c1,-15.22%,0.9%
COC(=O)c1ccc(NC(=O)Cn2nc3ccc(SCc4ccc(Cl)cc4)nn3c2=O)cc1,18.39%,1.59%
O=C(Cn1nc2n(Cc3ccccc3)c(=O)c3ccccc3n2c1=O)Nc1ccc2c(c1)OCO2,-3.15%,1.74%
COc1cccc(Oc2nccn3c(=O)n(CC(=O)NCc4cccs4)nc23)c1,7.35%,-2.75%
Cc1cccc(N(Cc2cccc(Cl)c2)S(=O)(=O)c2cccn3c(C)nnc23)c1,2.81%,-5.89%

Structure (SMILES),Inhibition (Staphylococcus aureus),Inhibition (Escherichia coli)
COc1ccc(-c2cc3c4nn(CC(=O)Nc5ccc6c(c5)OCO6)c(=O)n4ccn3n2)cc1,8.96%,6.89%
COc1cccc(CN(c2ccc(F)cc2)S(=O)(=O)c2cccn3cnnc23)c1,-5.01%,-3.63%
Cc1ccc(Cl)cc1NC(=O)CSc1nnc2ccc(C(=O)Nc3cccc(F)c3)cn12,14.11%,0.94%
CCc1ccccc1NC(=O)Cn1nc2c(Sc3ccccc3CC)nccn2c1=O,13.37%,-2.13%
Cc1ccc(NC(=O)Cn2nc3c4cc(-c5ccc(C)c(C)c5)nn4ccn3c2=O)cc1,7.11%,-1.34%
COc1ccc(NC(=O)Cn2nc3ccc(SC(C)C)nn3c2=O)cc1OC,-2.31%,0.47%
Cc1cccc(C)c1NC(=O)Cn1nc2c(SC3CCCCC3)nccn2c1=O,9.56%,-6.16%
O=C(Cn1nc2ccc(SCc3ccc(Cl)cc3)nn2c1=O)Nc1cccc(F)c1,-14.75%,-12.61%
COc1ccc(NC(=O)Cn2nc3c(Sc4ccccc4)nc4ccccc4n3c2=O)cc1Cl,-0.59%,-7.36%
Cc1cccc(NC(=O)Cn2nc3ccc(-c4ccccc4)nn3c2=O)c1,1.55%,-5.19%
Cc1ccc(-n2ccn3c(SCC(=O)N4CCN(c5ccc(F)cc5)CC4)nnc3c2=O)cc1C,15.71%,-2.64%
Cc1ccc(NC(=O)Cn2c(=O)c3nnc(C)n3c3ccccc32)cc1F,11.98%,-4.13%
O=C(Cn1nc2ccc(Sc3cccc(F)c3)nn2c1=O)NCc1ccc(Cl)cc1,1.01%,1.23%
O=C(Cn1nc2c(N3CCOCC3)nccn2c1=O)NCc1ccc(C(F)(F)F)cc1,3.92%,-9.55%
COc1ccc(NC(=O)Cn2nc3c(Sc4cccc(F)c4)nccn3c2=O)cc1Cl,6.9%,-7.48%
COc1ccccc1NC(=O)Cn1nc2n(CCCOC(C)C)c(=O)c3ccccc3n2c1=O,11.96%,2.24%
CCN(CCCNC(=O)CCc1nnc2ccc(-c3ccccc3)nn12)c1ccccc1,5.66%,4.87%
